Results published in PubChem BioAssay (NCATS).
Where “and” joins values, the source holds several entries; their conditions need not be identical. Equal values may be shown once. Inconclusive results are not listed. The source holds several records for some structures; these can differ, active in one and inactive in another. Calls of active or inactive are those of the source. Calls come from the whole dose curve; as a rule, active = well fitted curve in the direction sought with a large enough effect; inconclusive = small, poorly fitted or top-dose-only effect, or another doubt; inactive = no such curve, though single readings can be large; an effect the other way counts as inactive or inconclusive.

What was measured:
[1] = target: Metallo-beta-lactamase type 2 (Klebsiella pneumoniae) (UniProt C7C422); experiment: qHTS to identify inhibitors of the New Delhi Metallo-beta-lactamase (NDM): assay validation screen against the NCATS LOPAC Collection (AID 1794843);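 note: nitrocefin turnover by NDM-1 measured as 485 nm absorbance at plateau; % is set by controls: 0 for no effect and ±100 for the full control effect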
In short: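 NDM-1 at 2 nM final in 50 mM HEPES pH 7.0 with 1 uM ZnSO4 and 0.01% Tween20 was preincubated with library compounds in DMSO. Nitrocefin (50 uM stock) was then added, and absorbance at 485 nm was read at the kinetic plateau.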

[2] = target: Glutathione peroxidase 1 (Homo sapiens) (UniProt P07203); experiment: Primary qHTS Assay for Inhibitors of Recombinant Selenoprotein Glutathione Peroxidase 1 (GPX1) (AID 1845191); note: nearly all actives have a fitted effect of over 65% in size
In short: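 GR-coupled assay: compounds preincubated 30 min at room temperature with GPX1, then reaction started with CHP; final 10 nM GPX1, 1 mM GSH, 0.5 mM CHP, 0.5 mM NADPH, 100 nM GR, 0.01% BSA, pH 7.5 Tris buffer. NADPH fluorescence (340/450 nm) read at 0 and 15 min.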

[3] = target: Phospholipid hydroperoxide glutathione peroxidase GPX4 (Homo sapiens) (UniProt P36969); experiment: Primary qHTS Assay for Inhibitors of Recombinant Selenoprotein Glutathione Peroxidase 4 (GPX4) (AID 1845192); note: nearly all actives have a fitted effect of over 65% in size; note: potency is the fitted concentration of half-maximal effect
In short: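 GR-coupled assay: recombinant GPX4 preincubated 30 min with compound at room temperature; final 200 nM GPX4, 1 mM GSH, 0.5 mM cumene hydroperoxide, 0.5 mM NADPH, 100 nM GR, 0.01% BSA, pH 7.5 Tris. NADPH fluorescence (340/450 nm) read at 0 and 15 min.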

[4] = Quantitative High-Throughput drug screen in 47 multiple myeloma cell lines against the NCATS MIPE library collection: EJM_DSMZ cell viability assay (AID 1918926; note: nearly all actives have a fitted effect of over 30% in size; note: potency is the fitted concentration of half-maximal effect)
In short: (§1)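 Viability readout: CellTiter-Glo luminescence following 5 min room-temperature incubation with reagent. Prior exposure: 48 h, 37C, humidified 5% CO2, 500 cells per well.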

[5] = Quantitative High-Throughput drug screen in 47 multiple myeloma cell lines against the NCATS MIPE library collection: AMO1_DSMZ cell viability assay (AID 1918927; note: nearly all actives have a fitted effect of over 30% in size; note: potency is the fitted concentration of half-maximal effect)
In short: as §1

[6] = Quantitative High-Throughput drug screen in 47 multiple myeloma cell lines against the NCATS MIPE library collection: ARD_JJKsccE7 cell viability assay (AID 1918929; note: potency is the fitted concentration of half-maximal effect;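 for viability: 100% = DMSO-only wells and 0% = media-only wells without cells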)
In short: as §1

[7] = Quantitative High-Throughput drug screen in 47 multiple myeloma cell lines against the NCATS MIPE library collection: Karpas620_DSMZ cell viability assay (AID 1918959); note: nearly all actives have a fitted effect of over 30% in size; note: potency is the fitted concentration of half-maximal effect;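 for viability (% of DMSO): 100% = DMSO-only wells and 0% = cell-free media-only wells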
In short: (§2)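 Inhibition of cell viability is measured here. Each line was plated at 500 cells per well, treated with MIPE 4.0 drugs, kept 48 hours at 37C, then assayed for ATP content by CellTiter-Glo luminescence.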

[8] = Quantitative High-Throughput drug screen in 47 multiple myeloma cell lines against the NCATS MIPE library collection: KMM1_JCRB cell viability assay (AID 1918960); note: nearly all actives have a fitted effect of over 30% in size; note: potency is the fitted concentration of half-maximal effect
In short: (§3)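 Myeloma cells, 500 per well, were exposed to MIPE 4.0 drugs by pin transfer for 48 h at 37 °C, 5% CO2. Viability was read as ATP luminescence with CellTiter-Glo, normalised to DMSO-only (100%) and medium-only (0%) wells.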

[9] = Quantitative High-Throughput drug screen in 47 multiple myeloma cell lines against the NCATS MIPE library collection: Karpas417_ECACC cell viability assay (AID 1918961); conditions: Karpas417 myeloma viability, CellTiter-Glo ATP luminescence, 48 h; viability (% of DMSO): at 45.8 µM (top of the series); note: potency is the fitted concentration of half-maximal effect;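 for viability (% of DMSO): 100% = DMSO only wells and 0% = media only wells without cells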
In short: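 qHTS of the MIPE 4.0 collection: 500 myeloma cells/well, 48 h drug exposure at 37C in 5% CO2, then CellTiter-Glo for 5 min at room temperature before luminescence reading.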

[10] = Quantitative High-Throughput drug screen in 47 multiple myeloma cell lines against the NCATS MIPE library collection: KHM11_PLB cell viability assay (AID 1918962); note: nearly all actives have a fitted effect of over 35% in size; note: potency is the fitted concentration of half-maximal effect
In short: as §2

[11] = Quantitative High-Throughput drug screen in 47 multiple myeloma cell lines against the NCATS MIPE library collection: JIM3_ECACC cell viability assay (AID 1918963; note: nearly all actives have a fitted effect of over 35% in size; note: potency is the fitted concentration of half-maximal effect)
In short: as §2

[12] = Quantitative High-Throughput drug screen in 47 multiple myeloma cell lines against the NCATS MIPE library collection: ARP1_JJKsccF8 cell viability assay (AID 1918928; note: nearly all actives have a fitted effect of over 40% in size; note: potency is the fitted concentration of half-maximal effect)
In short: as §3

[13] = Quantitative High-Throughput drug screen in 47 multiple myeloma cell lines against the NCATS MIPE library collection: Delta47_JCRB cell viability assay (AID 1918925; note: nearly all actives have a fitted effect of over 45% in size; note: potency is the fitted concentration of half-maximal effect)
In short: as §1

[14] = Quantitative High-Throughput drug screen in 47 multiple myeloma cell lines against the NCATS MIPE library collection: FR4_PLB cell viability assay (AID 1918924; note: nearly all actives have a fitted effect of over 35% in size; note: potency is the fitted concentration of half-maximal effect)
In short: as §2

[15] = target: Luciferin 4-monooxygenase (Photinus pyralis) (UniProt P08659); experiment: Primary firefly luciferase (FLuc) qHTS assay for identification of artifact compounds. (AID 1845220); conditions: outcome: dose series up to 54.1 µM; note: nearly all actives have a fitted effect of over 60% in size
In short: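 Titrated compounds were incubated 15 min at RT, protected from light, with luciferin and ATP at 10 uM; reaction started with 10 nM FLuc, luminescence imaged at 5 min, and concentration-response fitted by Hill equation.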

[16] = Primary fluorescence-based thiol-reactive (MSTI) qHTS assay for identification of artifact compounds. (AID 1845221);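 note: thiol-reactive compounds lower the probe fluorescence signal; nearly all actives have a fitted effect of over 65% in size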
In short: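 Probe: MSTI 4 uM, PBS pH 7.4, 2% DMSO. Incubation 1 h, RT, light-protected. Readout fluorescence 525/598 nm.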

[17] = Primary redox qHTS assay for identification of artifact compounds. (AID 1845223);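 note: 0% = DMSO and 100% = reference compound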
In short: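 Amplex Red (25 uM) and HRP (250 mU/mL) in HBSS, with compounds for 15 min, then 250 uM DTT for 30 min, room temperature, dark. Fluorescence 525/598 nm read; normalized to DMSO and 10 uM DA3003; Hill fit.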

[18] = test system: Nanoluciferase (engineered Oplophorus gracilirostris luciferase); experiment: Primary Nanoluciferase (NLuc) qHTS assay for identification of artifact compounds. (AID 1845222);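 note: NLuc secreted into diluted conditioned medium of S16 cells; 0% = DMSO and -100% = no enzyme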
In short: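 qHTS format, against NLuc in S16 cell-conditioned medium. Nano-Glo substrate 1:100 was added after 15 min at room temperature. Luminescence was taken after a further 5 min.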

Chain of Metallo-beta-lactamase type 2 (Klebsiella pneumoniae) (C7C422 whole entry, looked up): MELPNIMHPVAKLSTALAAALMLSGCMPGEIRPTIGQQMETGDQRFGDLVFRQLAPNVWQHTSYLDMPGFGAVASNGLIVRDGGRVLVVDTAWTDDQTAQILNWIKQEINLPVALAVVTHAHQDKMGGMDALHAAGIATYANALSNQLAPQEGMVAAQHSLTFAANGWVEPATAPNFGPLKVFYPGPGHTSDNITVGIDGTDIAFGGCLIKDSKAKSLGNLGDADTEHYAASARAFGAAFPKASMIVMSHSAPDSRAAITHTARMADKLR
Chain of Phospholipid hydroperoxide glutathione peroxidase GPX4 (Homo sapiens) (P36969 whole entry, looked up): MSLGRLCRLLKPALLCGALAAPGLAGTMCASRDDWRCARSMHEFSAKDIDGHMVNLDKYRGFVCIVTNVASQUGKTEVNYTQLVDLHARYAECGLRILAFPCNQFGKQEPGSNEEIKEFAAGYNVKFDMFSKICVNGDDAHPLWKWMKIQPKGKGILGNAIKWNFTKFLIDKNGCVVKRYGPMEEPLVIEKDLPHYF
Chain of Glutathione peroxidase 1 (Homo sapiens) (P07203 whole entry, looked up): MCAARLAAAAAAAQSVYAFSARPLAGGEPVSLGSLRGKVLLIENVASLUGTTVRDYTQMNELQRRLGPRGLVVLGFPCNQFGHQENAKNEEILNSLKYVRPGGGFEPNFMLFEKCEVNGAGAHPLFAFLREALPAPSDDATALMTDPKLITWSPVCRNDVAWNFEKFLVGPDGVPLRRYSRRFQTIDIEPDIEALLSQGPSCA

CC(C)NCC(O)c1ccc(O)c(O)c1 (stereo not drawn)
inactive: outcome [1] | Potency [2] | Potency [3] | Potency [10] | Potency [11]
active: Potency [4] 14.8 µM | Potency [5] 5.26 µM | Potency [6] 5.9 µM | Potency [7] 14.8 µM | Potency [8] 2.64 µM | Potency [9] 1.48 µM

Clc1ccccc1C(c1ccccc1)(c1ccccc1)n1ccnc1
inactive: Potency [2] | Potency [3] | Potency [4] | Potency [10]
active: Potency [9] 0.0093 µM | Potency [11] 18.7 µM

Cc1cn([C@H]2C=C[C@@H](CO)O2)c(=O)[nH]c1=O
inactive: outcome [1] | Potency [2] | Potency [3] | Potency [4] | Potency [5] | Potency [12] | Potency [6] | Potency [7] | Potency [8]
active: Potency [9] 0.0108 µM

CC12CC3CC(C)(C1)CC(N)(C3)C2
inactive: Potency [2] | Potency [3] | Potency [12] | Potency [6] | Potency [7] | Potency [9]

CN1CCN2c3ccccc3Cc3ccccc3C2C1 (stereo not drawn)
inactive: outcome [1] | Potency [2] | Potency [3] | Potency [7]
active: Potency [11] 20.9 µM

Cc1ccccc1N1C(=O)c2cc(S(N)(=O)=O)c(Cl)cc2NC1C (stereo not drawn)
inactive: Potency [2] | Potency [3] | Potency [13] | Potency [4] | Potency [5] | Potency [12] | Potency [6] | Potency [7] | Potency [8] | Potency [10] | Potency [11]

Cc1cn([C@H]2C[C@H](N=[N+]=[N-])[C@@H](CO)O2)c(=O)[nH]c1=O
active: Potency [4] 7.43 µM | viability (% of DMSO) [9] 84.8% | Potency [11] 26.4 µM
inactive: Potency [2] | Potency [3] | Potency [14] | Potency [5] | Potency [12] | Potency [6] | Potency [7] | Potency [8]

COc1ccccc1OCCNCC(O)COc1cccc2[nH]c3ccccc3c12 (stereo not drawn)
inactive: outcome [1] | Potency [2] | Potency [3] | Potency [10]

CCC1(c2ccccc2)C(=O)NCNC1=O
inactive: Potency [2] | Potency [3] | Potency [14] | Potency [4] | Potency [12] | Potency [7]
active: Potency [13] 2.96 µM | Potency [5] 10.5 µM | Potency [6] 14.8 µM | Potency [10] 5.26 µM | Potency [11] 4.69 µM

Fc1ccc([C@@H]2CCNC[C@H]2COc2ccc3c(c2)OCO3)cc1
inactive: outcome [1] | Potency [2] | Potency [3] | Potency [4] | Potency [6] | Potency [7] | Potency [11]

COc1ccccc1OCC(O)CN1CCN(CC(=O)Nc2c(C)cccc2C)CC1 (stereo not drawn)
inactive: Potency [2] | Potency [3] | Potency [14] | Potency [4] | Potency [5] | Potency [12] | Potency [6] | Potency [8] | Potency [11]

CS(=O)(=O)CCNCc1ccc(-c2ccc3ncnc(Nc4ccc(OCc5cccc(F)c5)c(Cl)c4)c3c2)o1
active: Potency [14] 14.8 µM | Potency [13] 0.235 µM | Potency [4] 0.0235 µM | Potency [5] 2.35 µM | Potency [6] 6.62 µM | Potency [7] 18.7 µM | Potency [8] 13.2 µM | Potency [9] 6.62 µM | Potency [10] 4.69 µM | Potency [11] 1.18 µM
inactive: Potency [2] | Potency [3] | outcome [15] | outcome [16] | outcome [17]

Cc1cnc(C(=O)NCCc2ccc(S(=O)(=O)NC(=O)NC3CCCCC3)cc2)cn1
active: Potency [12] 18.7 µM | Potency [8] 18.7 µM | Potency [11] 18.7 µM
inactive: outcome [1] | Potency [2] | Potency [3] | Potency [5] | Potency [6] | Potency [7] | Potency [9]

COc1cc2nc(N3CCN(C(=O)c4ccco4)CC3)nc(N)c2cc1OC
active: Potency [13] 10.5 µM | Potency [5] 5.9 µM | Potency [12] 26.4 µM | Potency [6] 9.35 µM | Potency [7] 5.26 µM | Potency [8] 9.35 µM | Potency [10] 10.5 µM | Potency [11] 9.35 µM
inactive: outcome [1] | Potency [3]

COC(=O)Nc1nc2ccc(C(=O)c3cccs3)cc2[nH]1
inactive: outcome [1] | Potency [2] | Potency [3]
active: Potency [5] 0.001 µM | Potency [12] 0.0042 µM | Potency [6] 0.001 µM | Potency [7] 0.0017 µM | Potency [8] 0.001 µM | Potency [11] 0.001 µM

COc1cc2nc(N(C)CCCNC(=O)C3CCCO3)nc(N)c2cc1OC (stereo not drawn)
inactive: outcome [1] | Potency [2] | Potency [4] | Potency [7] | Potency [8] | Potency [10] | Potency [11]

NCCCCCC(=O)O
inactive: outcome [1] | Potency [2] | Potency [3] | Potency [4] | Potency [5] | Potency [6] | Potency [7] | Potency [8] | Potency [11]

O=c1[nH]cc(F)c(=O)[nH]1
inactive: outcome [1] | Potency [2] | Potency [3] | Potency [4] | Potency [7]
active: Potency [12] 1.87 µM | Potency [8] 10.5 µM | Potency [11] 20.9 µM

CN1CCC(=C2c3ccccc3C=Cc3ccccc32)CC1
active: Potency [13] 9.35 µM
inactive: outcome [1] | Potency [2] | Potency [3] | Potency [6] | Potency [9]

CC1(C)O[C@H]2CC(=O)OC[C@]23[C@H]2CC[C@@]4(C)[C@H](c5ccoc5)OC(=O)[C@H]5O[C@]54[C@]2(C)C(=O)C[C@@H]13
inactive: Potency [2] | Potency [3] | outcome [15] | outcome [16] | outcome [18] | Potency [14] | Potency [4] | Potency [5] | Potency [12] | Potency [6] | Potency [7] | Potency [8] | Potency [10] | Potency [11]

CN1C(C(=O)Nc2ccccn2)=C(O)c2ccccc2S1(=O)=O
inactive: outcome [1] | Potency [2] | Potency [3] | Potency [4] | Potency [12] | Potency [6] | Potency [8] | Potency [9] | Potency [11]

C[C@](N)(Cc1ccc(O)c(O)c1)C(=O)O
inactive: Potency [2] | Potency [14] | Potency [6] | Potency [7]
inactive and 14.3 µM (active): Potency [3]

CC1(CN2CCC(n3c(=O)[nH]c4ccccc43)CC2)OCc2ccccc2-n2cccc21 (stereo not drawn)
inactive: Potency [2] | Potency [3] | Potency [12] | Potency [6] | Potency [7] | Potency [8] | Potency [10] | Potency [11]

CN(C)CCOC(c1ccccc1)c1ccccc1
active: Potency [13] 8.33 µM | Potency [11] 23.5 µM
inactive: Potency [2] | Potency [3] | Potency [14] | Potency [4] | Potency [5] | Potency [12] | Potency [7] | Potency [8]

CN(C)C(=N)N=C(N)N
inactive: Potency [14] | Potency [13] | Potency [4] | Potency [5] | Potency [6] | Potency [8]

COc1ccc2[nH]cc(CCNC(C)=O)c2c1
active: Potency [5] 0.235 µM
inactive: outcome [1] | Potency [2] | Potency [3] | Potency [4] | Potency [6] | Potency [7] | Potency [8] | Potency [9]

O=C(C1CCCCC1)N1CC(=O)N2CCc3ccccc3C2C1 (stereo not drawn)
inactive: Potency [2] | Potency [3] | Potency [14] | Potency [13] | Potency [4] | Potency [5] | Potency [12] | Potency [6] | Potency [7] | Potency [8] | Potency [10] | Potency [11]
